Each structure is given as a SMILES string. Results filed as inconclusive are left out. Values without a mark were called inactive. The source made the active and inactive calls. Calls come from the whole dose curve.
% is set by controls: 0 for no effect and ±100 for the full control effect.

The experiment deals with Thyrotropin receptor (Homo sapiens) (UniProt P16473). Briefly: qHTS assay to identify small molecule agonists of the thyroid stimulating hormone receptor (TSHR) signaling pathway (AID 1224843). Note: nearly all actives have a fitted effect of over 45% in size. The conditions noted are these: TSHR-HEK293 cells, cAMP HTRF, agonist mode, 30 min; series mostly up to 92.4 µM; activation: at the top concentration. From the text: National Center for Advancing Translational Sciences [NCATS]
Sequence of Thyrotropin receptor (Homo sapiens) (P16473 whole entry, looked up): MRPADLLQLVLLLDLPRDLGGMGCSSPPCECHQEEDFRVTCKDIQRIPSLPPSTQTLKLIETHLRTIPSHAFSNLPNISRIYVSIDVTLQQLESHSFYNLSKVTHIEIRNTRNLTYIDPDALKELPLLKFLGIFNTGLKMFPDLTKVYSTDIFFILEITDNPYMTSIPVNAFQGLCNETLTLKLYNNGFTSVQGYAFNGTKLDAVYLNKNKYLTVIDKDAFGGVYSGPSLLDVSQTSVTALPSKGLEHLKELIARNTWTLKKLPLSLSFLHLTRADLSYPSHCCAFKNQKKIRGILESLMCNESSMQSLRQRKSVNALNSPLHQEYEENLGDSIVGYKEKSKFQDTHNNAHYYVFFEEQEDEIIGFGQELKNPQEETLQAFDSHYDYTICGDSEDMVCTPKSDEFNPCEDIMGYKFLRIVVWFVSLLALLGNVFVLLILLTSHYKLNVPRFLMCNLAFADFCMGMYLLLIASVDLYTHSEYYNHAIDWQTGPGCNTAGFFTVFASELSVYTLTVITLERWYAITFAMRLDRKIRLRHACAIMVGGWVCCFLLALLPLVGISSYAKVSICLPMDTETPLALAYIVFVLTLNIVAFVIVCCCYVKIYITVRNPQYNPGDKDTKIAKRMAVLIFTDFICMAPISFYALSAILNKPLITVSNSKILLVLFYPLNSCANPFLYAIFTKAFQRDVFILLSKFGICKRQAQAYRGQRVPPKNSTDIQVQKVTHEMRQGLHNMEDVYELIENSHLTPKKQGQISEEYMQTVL
NIH Chemical Genomics Center [NCGC]
U.S. Environmental Protection Agency [EPA]
National Institutes of Environmental Health Sciences [NIEHS]
National Toxicology Program [NTP]
U.S. Food and Drug Administration [FDA]
TSHR is the receptor for thyrotropin (thyroid stimulating hormone or TSH), a member of the glycoprotein hormone family. TSH is released by the anterior pituitary gland and is the main regulator of thyroid gland growth and development. Upon binding circulating thyrotropin, a G-protein signal cascade activates adenylyl cyclase and […] cAMP concentration is increased. cAMP is a key second messenger involved extensively in cellular signal transduction pathways associated with the majority of G-protein coupled receptors (GPCRs). The activation of these GPCRs by neurotransmitters, lipids, nucleotides, peptides and hormones results in the activation or the inhibition of plasma membrane-bound adenylate cyclase through heterotrimeric G-proteins. A cell-based TSHR assay was used to screen the Tox21 10K library for compounds that can modulate TSHR in agonist mode.
Tox21 Assay Protocol Summary:
TSHR-Hek293 cells were dispensed at 800 cells/4uL/well in 1536-well white plates using a Multidrop dispenser. […] The plates were incubated at room temperature for 30 min. 2.5 ul/well of cAMP-d2 and 2.5ul/well of anti-cAMP-cryptate was added respectively into the assay plates using a Flying Reagent Dispenser. After 1 hr incubation at room temperature, the fluorescence intensity in the plates was measured using an Envision plate reader. Each test compound was measured at 15 concentrations and in triplicates.
(In general: qHTS replaces the single test concentration by a dilution series.)
With `CCCCCC(=O)O`, the compound was called inactive. The same measure, in the same setting: the same measure for `O=C(O)CCCCCCCCC(=O)O`: “inactive”. Same read-out and setting: the same measure for `Cc1ccc2ncccc2c1`: “inactive”. In the case of `CC(=O)CC(C)(C)O`, the “activation” value was -8.47%. With `C=CC[N+](C)(C)CC=C`, the outcome was inactive.

`CC(C)CC(=O)CC(C)CC(C)C` (stereo not given): the result was inactive. On the same count and under the same terms, in the case of `CC(CCO)CC(C)(C)C` (stereo not given) it was “inactive”; in that of `CN(C)CCOC(=O)COc1ccc(Cl)cc1`, “inactive”.

Regarding `C[Si]1(C)O[Si](C)(C)O[Si](C)(C)O[Si](C)(C)O1`, the outcome was inactive. Regarding `CC(CCl)OP(=O)(OC(C)CCl)OC(C)CCl` (stereo not given), the “activation” value is -14.2%. On to `CC(=O)OCCOC(C)=O`, for which the compound was classed as inactive. Regarding `CC(=O)OCc1ccco1`, the compound was classed as inactive. Still for that read-out and setting: in the case of `CC1(C)NC(=O)NC1=O` it was “inactive”; in that of `N#Cc1ccccc1`, “inactive”.

Consider `N[C@H](Cc1c[nH]c2ccccc12)C(=O)O`, for which the outcome was inactive. Same read-out and setting: the same measure for `CC(C)c1cccc(C(C)C)c1`: “inactive”.

With `Cc1ccc([N+](=O)[O-])cc1S(=O)(=O)O`, the call was inactive.

As to `C[C@]12CC[C@@H]3c4ccc(O)cc4CC[C@H]3[C@@H]1C[C@@H](O)[C@@H]2O`, the compound was classed as inactive.

`C=CC(=O)OCCC(=O)O`: the compound was classed as inactive. Same read-out and setting: in the case of `CC(C)CCCCCCCOC(=O)CCCCC(=O)OCCCCCCCC(C)C` it was “inactive”; in that of `CCCCCCCCCCN`, “inactive”; in that of `CC(C)CC(C)O` (stereo not given), “inactive”. As to `OCc1ccccc1`, the result was inactive. Turning to `CCCCC(C=O)CC` (stereo not given), the outcome was inactive.

Take `CCCCCCO`: the result was inactive.

Consider `CC1(C)S[C@@H]2[C@H](NC(=O)COc3ccccc3)C(=O)N2[C@H]1C(=O)O`, for which the call was inactive.

Take `CCCCCCCCCCO`: the call was inactive. Same read-out and setting: in the case of `CC(C)(Oc1ccc(CCNC(=O)c2ccc(Cl)cc2)cc1)C(=O)O` it was “inactive”; in that of `COc1ccc(N)c(C)c1`, “inactive”; in that of `O=C1c2ccccc2CCc2ccccc21`, “inactive”. Regarding `CCCCCCCCCCCC(=O)OC`, the compound was called inactive.

On to `COc1ccc(OC)cc1`, for which the result was inactive. Same read-out and setting: in the case of `O=C(O)c1ccc(S(=O)(=O)N(Cl)Cl)cc1` it was “inactive”.

Turning to `NC(=S)NNC(N)=S`, the result was inactive. Take `C=CCc1ccc(OC)c(OC)c1`: the outcome was inactive. As to `CNC(=O)Oc1ccc2c(c1)[C@]1(C)CCN(C)[C@@H]1N2C`, the “activation” value was 19.7% [at 42.5 µM]. `COc1ccc(C)cc1N`: the compound was classed as inactive. On the same count and under the same terms, in the case of `O=C(O)Cn1c(=O)n(Cc2ccc(Br)cc2F)c(=O)c2ccc(Cl)cc21` it was “inactive”. Consider `CCNc1ccccc1`, for which the “activation” value is 1.29%. On to `CC(=O)c1ccc(O)cc1`, for which the result was inactive.

Source of the values: PubChem BioAssay (Tox21).
